Results published in PubChem BioAssay (NCATS).
Results filed as inconclusive are left out. Where a call stands in place of a potency, no number is given. Active and inactive are the calls of the source. Calls follow the shape of the dose curve; as a rule, active = well fitted inhibition curve with a large enough effect; inconclusive = small, poorly fitted or top-dose-only effect; inactive = flat fitted curve, though single readings scatter.

Tests used:
Test in all cases: qHTS profiling for inhibitors of Plasmodium falciparum proliferation (AID 504749); also: nearly all actives have a fitted effect of over 60% in size
Details in all cases: P. falciparum in erythrocytes, SYBR Green DNA, 72 h; series mostly up to 28.7 µM
[1] = test system: AA1029
Method in brief: (§1)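 Quantitative HTS: compounds pinned into medium, infected erythrocytes added (0.3% parasitemia, 2.5% hematocrit), 72 h culture at 37 C under 5% CO2. Saponin/Triton lysis with SYBR Green I, overnight RT, then fluorescence read.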

[2] = test system: AS120
Method in brief: as §1

[3] = test system: ATS189
Method in brief: as §1

[4] = test system: ATS95
Method in brief: as §1

[5] = test system: C2A
Method in brief: as §1

[6] = test system: CP185
Method in brief: as §1

[7] = test system: CP191
Method in brief: as §1

[8] = test system: CP192
Method in brief: as §1

[9] = test system: CP194
Method in brief: as §1

[10] = test system: CP201
Method in brief: as §1

[11] = test system: CP203
Method in brief: as §1

[12] = test system: CP211
Method in brief: as §1

[13] = test system: CP215
Method in brief: as §1

[14] = test system: CP217
Method in brief: as §1

[15] = test system: CP237
Method in brief: as §1

[16] = test system: CP238
Method in brief: as §1

[17] = test system: CP247
Method in brief: as §1

[18] = test system: CP250
Method in brief: as §1

[19] = test system: CP252
Method in brief: as §1

[20] = test system: CP256
Method in brief: as §1
Potency is read from the fitted curve at half-maximal effect.

Compound | Potency [1] | Potency [2] | Potency [3] | Potency [4] | Potency [5] | Potency [6] | Potency [7] | Potency [8] | Potency [9] | Potency [10] | Potency [11] | Potency [12] | Potency [13] | Potency [14] | Potency [15] | Potency [16] | Potency [17] | Potency [18] | Potency [19] | Potency [20]
CC(C)=CCC/C(C)=C/CC/C(C)=C/CC/C=C(\C)CC/C=C(\C)CCC=C(C)C | inactive | inactive | inactive | inactive | inactive | inactive | inactive | inactive | inactive | inactive | inactive | inactive | inactive | inactive | inactive | inactive | inactive | inactive | inactive | inactive
FC(F)(F)C(F)(F)C(F)(F)C(F)(F)C(F)(F)C(F)(F)F | inactive | inactive | inactive | inactive | inactive | inactive | inactive | inactive | inactive | inactive | inactive | inactive | inactive | inactive | inactive | inactive | inactive | inactive | inactive | inactive
CC(=O)N=c1sc(S(N)(=O)=O)nn1C | inactive | inactive | inactive | inactive | inactive | inactive | inactive | inactive | inactive | inactive | inactive | inactive | inactive | inactive | inactive | inactive | inactive | inactive | inactive | inactive
O=C(O)/C=C/c1ccccc1 | inactive | inactive | inactive | inactive | inactive | inactive | inactive | inactive | inactive | inactive | inactive | inactive | inactive | inactive | inactive | inactive | inactive | inactive | inactive | inactive
CCCOC(=O)c1ccccc1O | inactive | inactive | inactive | inactive | inactive | inactive | inactive | inactive | inactive | inactive | inactive | inactive | inactive | inactive | inactive | inactive | inactive | inactive | inactive | inactive
Cc1ccc(S(=O)(=O)NCl)cc1 | inactive | inactive | inactive | inactive | inactive | inactive | inactive | inactive | inactive | inactive | inactive | inactive | inactive | inactive | inactive | inactive | inactive | inactive | inactive | inactive
CCCCC | inactive | inactive | inactive | inactive | inactive | inactive | inactive | inactive | inactive | inactive | inactive | inactive | inactive | inactive | inactive | inactive | inactive | inactive | inactive | inactive
OC[C@H]1O[C@@](CO)(O[C@H]2O[C@H](CO)[C@@H](O)[C@H](O)[C@H]2O)[C@@H](O)[C@@H]1O | inactive | inactive | inactive | inactive | inactive | inactive | inactive | inactive | inactive | inactive | inactive | inactive | inactive | inactive | inactive | inactive | inactive | inactive | inactive | inactive
CCN(CC)CCOc1ccccc1OC | inactive | inactive | inactive | inactive | inactive | inactive | inactive | inactive | inactive | inactive | inactive | inactive | inactive | inactive | inactive | inactive | inactive | inactive | inactive | inactive
O=S(=O)(O)CC(S)CS (stereo not given) | inactive | inactive | inactive | inactive | inactive | inactive | inactive | inactive | inactive | inactive | inactive | inactive | inactive | inactive | inactive | inactive | inactive | inactive | inactive | inactive
Nc1nc(=O)n([C@@H]2CS[C@H](CO)O2)cc1F | inactive | inactive | inactive | inactive | inactive | inactive | inactive | inactive | inactive | inactive | inactive | inactive | inactive | inactive | inactive | inactive | inactive | inactive | inactive | inactive
C=CC(=O)O | inactive | inactive | inactive | inactive | inactive | inactive | inactive | inactive | inactive | inactive | inactive | inactive | inactive | inactive | inactive | inactive | inactive | inactive | inactive | inactive
O=C(O)c1ccc(NC(=O)[C@H](Cc2ccc(O)cc2)NC(=O)c2ccccc2)cc1 | inactive | inactive | inactive | inactive | inactive | inactive | inactive | inactive | inactive | inactive | inactive | inactive | inactive | inactive | inactive | inactive | inactive | inactive | inactive | inactive
C[Se]CC[C@H](N)C(=O)O | inactive | inactive | inactive | inactive | inactive | inactive | inactive | inactive | inactive | inactive | inactive | inactive | inactive | inactive | inactive | inactive | inactive | inactive | inactive | inactive
CC(C)(CO)[C@@H](O)C(=O)NCCC(=O)NCCSSCCNC(=O)CCNC(=O)[C@H](O)C(C)(C)CO | inactive | inactive | inactive | inactive | inactive | inactive | inactive | inactive | inactive | inactive | inactive | inactive | inactive | inactive | inactive | inactive | inactive | inactive | inactive | inactive
CC(=O)Oc1cccc(C(=O)O)c1OC(C)=O | inactive | inactive | inactive | inactive | inactive | inactive | inactive | inactive | inactive | inactive | inactive | inactive | inactive | inactive | inactive | inactive | inactive | inactive | inactive | inactive
O=C(O)CCCC/C=C(\c1ccccc1)c1cccnc1 | inactive | inactive | inactive | inactive | inactive | inactive | inactive | inactive | inactive | inactive | inactive | inactive | inactive | inactive | inactive | inactive | inactive | inactive | inactive | inactive
CC(=O)Oc1cc(C(F)(F)F)ccc1C(=O)O | inactive | inactive | inactive | inactive | inactive | inactive | inactive | inactive | inactive | inactive | inactive | inactive | inactive | inactive | inactive | inactive | inactive | inactive | inactive | inactive
C=CC(C)(O)CC/C=C(\C)CCC=C(C)C (stereo not given) | inactive | inactive | inactive | inactive | inactive | inactive | inactive | inactive | inactive | inactive | inactive | inactive | inactive | inactive | inactive | inactive | inactive | inactive | inactive | inactive
[O]=[Bi][O]C(=O)[O][Bi]=[O] | inactive | inactive | inactive | inactive | inactive | inactive | inactive | inactive | inactive | inactive | inactive | inactive | inactive | inactive | inactive | inactive | inactive | inactive | inactive | inactive
CN(CCO)CC(O)Cn1cnc2c1c(=O)n(C)c(=O)n2C (stereo not given) (tested in a mixture with another compound) | inactive | inactive | inactive | inactive | inactive | inactive | inactive | inactive | inactive | inactive | inactive | inactive | inactive | inactive | inactive | inactive | inactive | inactive | inactive | inactive
O=c1[nH]c(=O)n([C@H]2C[C@H](O)[C@@H](CO)O2)cc1/C=C/Br | inactive | inactive | inactive | inactive | inactive | inactive | inactive | inactive | inactive | inactive | inactive | inactive | inactive | inactive | inactive | inactive | inactive | inactive | inactive | inactive
CC(C)c1nc(N(C)S(C)(=O)=O)nc(-c2ccc(F)cc2)c1/C=C/C(O)CC(O)CC(=O)O (stereo not given) | inactive | inactive | inactive | inactive | inactive | inactive | inactive | inactive | inactive | inactive | inactive | inactive | inactive | inactive | inactive | inactive | inactive | inactive | inactive | inactive
O=C(O)COc1ccccc1/C=N/NC(=O)c1ccncc1 | inactive | inactive | inactive | inactive | inactive | inactive | inactive | inactive | inactive | inactive | inactive | inactive | inactive | inactive | inactive | inactive | inactive | inactive | inactive | inactive
Cc1cc(C)c(NC(=O)C[C@H](CC(=O)O)c2cccc3ccccc23)c(C(=O)N2CCC3(CCCC3)CC2)c1 | inactive | inactive | inactive | inactive | inactive | inactive | inactive | inactive | inactive | inactive | inactive | inactive | inactive | inactive | inactive | inactive | inactive | inactive | inactive | inactive
CCCCCCOC(=O)c1cccnc1 | inactive | inactive | inactive | inactive | inactive | inactive | inactive | inactive | inactive | inactive | inactive | inactive | inactive | inactive | inactive | inactive | inactive | inactive | inactive | inactive
CN=C1C=CC(=C(c2ccc(N(C)C)cc2)c2ccc(N(C)C)cc2)C=C1 | 708 nM (active) | 1000 nM (active) | 447 nM (active) | 1120 nM (active) | 447 nM (active) | 447 nM (active) | 282 nM (active) | 849 nM (active) | 953 nM (active) | 1200 nM (active) | 1200 nM (active) | 757 nM (active) | 953 nM (active) | 316 nM (active) | 398 nM (active) | 562 nM (active) | 708 nM (active) | 562 nM (active) | 398 nM (active) | 355 nM (active)
Nc1ncnc2c1ncn2CCOCP(=O)(O)O | inactive | inactive | inactive | inactive | inactive | inactive | inactive | inactive | inactive | inactive | inactive | inactive | inactive | inactive | inactive | inactive | inactive | inactive | inactive | inactive
